# Experimental data as given in PubChem BioAssay AID686979 (National Center for Advancing Translational Sciences (NCATS), 2013).
# Hit rate of the full screen: of about 420,000 compounds, about 50,000 (12%) were called active. Inconclusive results (about 26%) are left out. Only a selection was taken, and actives are over-represented in it overall. Unmarked numbers belong to inactive results. The call rests on the fitted dose curve; in most records, active means well fitted inhibition curve with a large enough effect; inconclusive means small, poorly fitted or top-dose-only effect; inactive means flat fitted curve, though single readings scatter.
# Assay: qHTS for Inhibitors of human tyrosyl-DNA phosphodiesterase 1 (TDP1): qHTS in cells in presence of CPT; further: nearly all actives have a fitted effect of over 55% in size
# Details: chicken DT40 Tdp1-/-;hTDP1 cells + 20 nM CPT, ATP luminescence, 48 h; series mostly up to 46.2 µM; activity change, negative = growth inhibition: at the top concentration
# In short: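 Cell growth measured by CellTiter-Glo luminescence after a minimum 48 h, 37 C compound exposure with 20 nM CPT in Tdp1-knockout DT40 cells stably expressing hTDP1, seeded 400/well; qHTS titration format.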
# On the % scale 0 is the no-effect control and ±100 the full control effect; potency means the concentration at half of the fitted maximal effect.
SMILES,"activity change, negative = growth inhibition",Potency
CC(C)n1cnc2c(Nc3cccc(Cl)c3)nc(N(CCO)CCCO)nc21,–,10.3 µM (active)
O=C(CCSCc1cccc(F)c1)NCc1ccccc1,-26.1%,–
Cc1cccc(NC(=O)CSc2nc(-c3ccco3)cc(C(F)(F)F)n2)c1C,–,10.3 µM (active)
COc1ccc(-c2cc(C)nc3nc(N)nn23)cc1,-13.2%,–
O=C(c1ccc2c(c1)OCO2)N1CCOCC1,-11.9%,–
COCCn1c(N)c(NCc2ccccc2)c(=O)[nH]c1=O,-27.3%,–
O=C(NCCc1c[nH]c2ccccc12)c1cccc(Br)c1,-16.9%,–
COc1ccccc1NS(=O)(=O)c1ccc(C)c(C(=O)NCC(c2ccco2)N(C)C)c1 (stereo not given),12.3%,–
Cc1ccc2[nH]cc(CCNC(=O)C3CCCCC3)c2c1,-21.5%,–
Cc1cccc(N=C2NN=C(c3c[nH]c4ccccc34)CS2)c1,-9.71%,–
CN=C(c1ccccc1)c1c(C)cccc1C,-7.69%,–
Cn1cc(CN2CCC(C(O)CCc3ccccc3)CC2)c(-c2ccccc2F)n1 (stereo not given),10.5%,–
CSC1=NN(c2ccccc2)CN(c2ccccc2)N1C,7.18%,–
COc1ccc(C(=O)Nc2ccc(S(=O)(=O)Nc3onc(C)c3C)cc2)cc1OC,-6.94%,–
COn1c(=O)c(=O)n(OC)c2ccccc21,0.332%,–
CCCCC(NC(=O)c1cccc(Br)c1)C(=O)O (stereo not given),2.45%,–
COc1ccc(S(=O)(=O)N2CCOC23CCN(S(=O)(=O)c2ccc([N+](=O)[O-])cc2)CC3)cc1,–,11.6 µM (active)
C=CCNc1scc(-c2ccccc2)[n+]1CC=C,-12.3%,–
COc1ccccc1N1CCN(c2nc(C)cc(=O)[nH]2)CC1,19.5%,–
CC1CN(C(=S)Nc2ccc(Br)cc2Cl)CC(C)O1 (stereo not given),-1.84%,–
Cc1cccc(N2CCN(C(c3ccc(N(C)C)cc3)c3nnnn3C(C)(C)C)CC2)c1C (stereo not given),–,inactive
COc1ccc2c(c1)C(=C(C#N)C#N)C(=O)N2CCc1ccccc1,–,3.66 µM (active)
O=CN1CCN(C(=O)c2ccc(Br)o2)CC1,-0.819%,–
CCn1c(=O)c2ccccc2n(CC(=O)N2CCCc3ccccc32)c1=O,-27.7%,–
CC1(C)Cc2ccccc2-c2c[nH]c(=O)n21,-4.36%,–
CCC(C)C(=O)Nc1cc([N+](=O)[O-])ccc1Cl (stereo not given),-3.83%,–
Cc1ccc(C(=O)Nc2ccc(OCc3cc(=O)n4c(C)csc4n3)cc2)cc1,0.415%,–
COc1cnc(-c2ccccn2)nc1Oc1ccc(C(C)(C)C)cc1,–,3.66 µM (active)
CC(C)OCCCNc1ncnc2c1[nH]c1ccc(F)cc12,–,2.91 µM (active)
CC(C)(C)CN1CCNC(=O)C1CC(=O)NC1Cc2ccccc2C1 (stereo not given),1.17%,–
